Shown are actives, neighbours in structure and some others; about 3.5% of the full set was active somewhere.
BoNT-F LC inh: blocks Botulinum neurotoxin F light chain protease; Multiplex microsphere protease cleavage assay, flow cytometry; inhibition, % at 10 µM; hit rate 0.22% among 360,000; in the data active means inhibition above about 35%, passing the limit was not always enough; inconclusive means no clear call, values can overlap the other calls
BJeLR lethal: BJeLR cell viability loss; AID 1554; BJeLR (HRASV12) viability, CellTiter-Glo ATP luminescence, 48 h; inhibition, % (test concentration not listed); hit rate 0.17% among 300,000; in the data active means inhibition above about 50%; inconclusive means no clear call, values can overlap the other calls
Anthrax LF inh2: inhibitors of Bacillus anthracis lethal factor protease; inhibition, % at 10 µM; multiplex microsphere protease cleavage assay, LF; hit rate 0.12% among 360,000; AID 588501; P15917
Target sequence (P15917 whole entry, looked up): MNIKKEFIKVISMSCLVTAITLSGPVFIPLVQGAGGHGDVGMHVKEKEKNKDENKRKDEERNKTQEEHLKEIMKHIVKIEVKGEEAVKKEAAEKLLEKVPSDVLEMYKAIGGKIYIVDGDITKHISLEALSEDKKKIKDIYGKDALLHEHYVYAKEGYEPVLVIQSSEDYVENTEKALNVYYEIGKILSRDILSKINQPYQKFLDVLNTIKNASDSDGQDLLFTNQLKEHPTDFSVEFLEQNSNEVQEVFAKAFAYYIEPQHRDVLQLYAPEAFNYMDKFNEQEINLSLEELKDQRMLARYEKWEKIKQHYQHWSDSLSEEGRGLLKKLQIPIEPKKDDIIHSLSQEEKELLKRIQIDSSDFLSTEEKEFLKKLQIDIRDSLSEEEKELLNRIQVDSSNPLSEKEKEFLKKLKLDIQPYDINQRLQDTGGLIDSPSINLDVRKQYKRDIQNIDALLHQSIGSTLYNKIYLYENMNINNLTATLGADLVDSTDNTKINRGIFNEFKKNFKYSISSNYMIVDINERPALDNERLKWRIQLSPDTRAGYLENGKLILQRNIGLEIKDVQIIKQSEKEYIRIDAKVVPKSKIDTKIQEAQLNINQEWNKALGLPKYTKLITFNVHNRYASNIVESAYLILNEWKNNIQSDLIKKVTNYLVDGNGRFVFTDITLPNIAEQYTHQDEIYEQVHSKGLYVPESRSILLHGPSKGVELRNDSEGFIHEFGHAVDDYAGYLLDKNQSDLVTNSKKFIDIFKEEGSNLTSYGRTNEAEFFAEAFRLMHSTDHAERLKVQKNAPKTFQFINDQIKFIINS
BoNT-A LC inh2: inhibitors of Botulinum neurotoxin A light chain protease; multiplex microsphere protease substrate cleavage, flow cytometry; hit rate 0.17% among 360,000; inhibition, % at 10 µM
Bead autofluor: flagged as autofluorescent in microsphere protease counterscreen | compound autofluorescence counterscreen, microsphere flow cytometry; active compounds read high | fluorescence intensity (no concentration beside the values) | hit rate 3.1% among 360,000; in the data active means fluorescence intensity above about 16000; inconclusive means no clear call, values can overlap the other calls
Of the large screens only hits and unclear results are named; the others gave an inactive call. Unless noted, no stated cut-off is given here; in the data, active means inhibition above about 30%; inconclusive means no clear call, values can overlap the other calls; inactive means below that.

COC(=O)[C@@]1(C(C)C)N=C(c2cc(OC)c(OC)c(OC)c2)[C@]2(O1)C(=O)Nc1ccccc12	none (no result: BJeLR lethal)
O=C(COC(=O)c1ccc(O)cc1)NC1CCCCCCC1	none (no result: BJeLR lethal)
CCOc1ccc(C(=O)OCC(=O)NC2CCCCCCC2)cc1	none (no result: BJeLR lethal)
CN(C)Cc1ccccc1OC(=O)N(C)C	none
Cc1ccc(C)c(Cc2c(C)nc3c(C(=O)N4CCOCC4)cnn3c2C)c1	Bead autofluor 22707
COc1ccc(-c2ccc(SCC(=O)N3CCCC3)nn2)cc1OC	Bead autofluor 19444
COc1ccc2nc(NC(=O)CSc3nnc(C)s3)sc2c1	Bead autofluor 21301
CCN1/C(=C/C=C/C=C/c2sc3ccccc3[n+]2CC)Sc2ccccc21	BJeLR lethal 69.5 (no result: BoNT-F LC inh, Anthrax LF inh2, BoNT-A LC inh2, Bead autofluor)
Cc1cccc2c3nc4ccccc4nc3n(C)c12	BoNT-A LC inh2 45
CCN(CC)S(=O)(=O)c1ccc2c(c1)oc(=O)n2CC(=O)NC1CCCCC1	none
C#CCOCCOCCOCCNc1nc(N2CCN(C(=O)[C@H](CCC(=O)O)n3cc(C(N)Cc4ccc(O)cc4)nn3)CC2)nc(N2CCN(C(=O)[C@H](CCCCN)n3cc(C(N)[C@H](C)CC)nn3)CC2)n1 (stereo partly specified)	none (no result: BoNT-F LC inh, Anthrax LF inh2, BoNT-A LC inh2, Bead autofluor)
COc1ccc(NC(=O)C2Cc3c(-c4cccc(C(N)=O)c4)ccnc3O2)cc1 (stereo unspecified)	none (no result: BJeLR lethal)
COc1cccc(OCCN2CCN(c3ncnc4c3cnn4-c3ccccc3)CC2)c1	Bead autofluor 16922
COc1ccc(S(=O)(=O)NC(=O)C2(C)CCN2C(=O)Cc2ccc(C(C)(C)C)cc2)cc1 (stereo unspecified)	none (no result: BJeLR lethal)
Cc1noc(C)c1C(=O)OCC(=O)c1ccc[nH]1	none
Cc1ccccc1Cn1nnc2c1C(=O)c1ccccc1C2=O	Bead autofluor inconclusive
Fc1ccc(/C=N/NC(=S)Nc2ccc(Cl)cc2)cc1F	none
Cn1cnc(S(=O)(=O)N2CCCCC2c2cc(C(=O)Nc3cccc4c3CCCC4)no2)c1 (stereo unspecified)	none (no result: BJeLR lethal)
Cc1[nH]c2ccccc2c1C(O)c1ccncc1 (stereo unspecified)	none
CC(C(=O)Nc1cccnc1)N1C(=O)c2ccccc2C1=O (stereo unspecified)	none
Nc1o[nH]c(=O)c1C1CCCCC1	none (no result: BJeLR lethal)
CCOc1ccc(C2C(C#N)=C(N)SC(N)=C2C#N)cc1OCC	none
COc1ccc(/C=N/NC(=O)c2cc(C34CC5CC(CC(C5)C3)C4)[nH]n2)cc1OC	BoNT-F LC inh 40
COc1ccc(CN2CCN(C)CC2)cc1OCc1ccccc1	Bead autofluor 20197
COc1cc(C(=O)N(Cc2cccnc2)Cc2cc3cc4c(cc3[nH]c2=O)OCCO4)cc(OC)c1OC	Bead autofluor 22318
CCN(C(=O)CSc1nc2cc(C(=O)OC)ccc2c(=O)n1Cc1ccco1)c1cccc(C)c1	Bead autofluor 16983
O=C(NC1CCCCC1)c1noc2c1CCCCC2	Bead autofluor 22953
CC(C)(C)c1csc(N(CCC#N)CCC#N)n1	Bead autofluor 16153
CC[n+]1c(/C=C/Nc2ccccc2)sc2ccccc21	none
O=C(CSc1nnc2c(Cl)cc(C(F)(F)F)cn12)Nc1ccc2c(c1)OCO2	BoNT-A LC inh2 inconclusive, Bead autofluor 20358
CCCCC[C@@H](C)N1C[C@@H](COCc2ccccc2)Oc2cc(N3CC[C@@H](N(C)C)C3)ccc2S1(=O)=O	none (no result: BJeLR lethal)
CC1CCCCN1C(=O)NC12CC3CC(CC(C3)C1)C2 (stereo unspecified)	Bead autofluor 22908
CCCCC(=O)NCCc1ccc(S(N)(=O)=O)cc1	Bead autofluor 16934
Cc1cccc(N2C(=O)/C(=C/c3cccnc3)SC2=S)c1	none
COc1cccc(-c2cnc3c(NC(C)=O)cc(-c4ccc(S(C)(=O)=O)cc4)cn23)c1	none (no result: BJeLR lethal)
COc1ccc(N2CC(C(=O)N3CCCC(C)C3)CC2=O)cc1 (stereo unspecified)	none
CSc1ccc(CN2CCC(C)(Oc3ccc(C(C)=O)cc3)C2)cc1 (stereo unspecified)	none (no result: BJeLR lethal)
COCCCNC(=O)C1c2ccccc2Oc2ccccc21	BoNT-F LC inh 41.5
CS(=O)(=O)Nc1ccc(C(=O)NC2CCCC2)cc1	Bead autofluor 20262
CCc1ccccc1OCC(=O)NC1CCCC1	Bead autofluor 23047
CCOc1cc(NC(=S)Nc2ccccc2)c(OCC)cc1NC(=O)c1ccccc1	Bead autofluor 23797
Cc1ccc(NC(=O)N(Cc2nc3ccccc3c(=O)[nH]2)Cc2cccs2)cc1	none
Cc1ccc2c(c1)C1CN(C)CCC1N2C(=O)Nc1cccc(C(F)(F)F)c1 (stereo unspecified)	none
CCN(CC)CCCN=Cc1c(O)n(CCc2ccc(OC)c(OC)c2)c(=O)[nH]c1=O	BoNT-A LC inh2 inconclusive, Bead autofluor 21750
Cc1ccc(NC(=O)CSc2nc3ccccc3nc2N2CCCC2)cc1	none
CS(=O)(=O)Nc1ccc(C(=O)NC2CCCCC2)cc1	none
COc1cc(CNn2cnnc2)ccc1OCC(=O)NC1CCCCC1	Bead autofluor 24056
CC(C)(C)c1ccc(NC(=O)c2cc(C3CCCN(C(=O)CCc4ccccc4)C3)on2)cc1 (stereo unspecified)	none (no result: BJeLR lethal)
Cc1cc(C)n2c(NCc3ccccc3)c(-c3cc4ccccc4o3)nc2n1	none (no result: BJeLR lethal)
Cc1cc(Cl)c(S(=O)(=O)N2CCCC2)cc1OCC(=O)NC1CCCCC1	BoNT-A LC inh2 inconclusive, Bead autofluor 20066
O=C1C2CCCN2C(=O)N1CCCN1CCN(c2ccc([N+](=O)[O-])cc2)CC1 (stereo unspecified)	BoNT-F LC inh 46
CCSc1nnc([C@@H](N)Cc2c[nH]c3ccccc23)o1	none
CCCCc1ccc(Nc2nc(CCC)cc(=O)[nH]2)cc1	none
O=C(O)c1ccc2nc(C(F)(F)F)[nH]c2c1	BoNT-A LC inh2 inconclusive, Bead autofluor 21497 (no result: BJeLR lethal)
CC(=O)N(Cc1cccnc1)Cc1cc2ccccc2[nH]c1=O	Bead autofluor 23316
Cc1ccc(N(C)C(=O)N2CCN(S(=O)(=O)c3ccc(C)c(C)c3)CC2)cc1	Bead autofluor 24506
c1ccc2c(c1)COc1c3ncccc3nn1-2	none (no result: BJeLR lethal)
COc1ccc(C2OC(=O)CC2C(=O)NC2CCCCCC2)cc1OC (stereo unspecified)	Bead autofluor 22084
COC(=O)c1cc(C(=O)c2ccc(Cl)cc2Cl)cn1C	BoNT-A LC inh2 inconclusive, Bead autofluor 21700
CC1Cc2ccccc2N1C(=O)COC(=O)c1ccccc1NCCO (stereo unspecified)	none
CC(C)CCNC(=O)c1onc(CSc2ccccn2)c1C(=O)NCCC(C)C	none

Source: PubChem
